KB-3-1 cytotox: KB-3-1 parental cell cytotoxicity; KB-3-1 viability, CellTiter-Glo ATP luminescence, 72 h; Potency, µM (highest dose often 46.1 µM), hits mostly cytotoxic; hit rate 1.4% among 400,000; note: % is set by controls: 0 for no effect and ±100 for the full control effect; nearly all actives have a fitted effect of over 60% in size
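KB-3-1 parental drug-naive adenocarcinoma cells in DMEM/10% FBS, incubated 72 h at 37 C with pin-transferred compounds across a concentration series. Viability by CellTiter-Glo luminescence; concentration-response curves fitted after normalization.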
KB-V1 cytotox: KB-V1 MDR subline cytotoxicity. AID 1347076. hit rate 3.4% among 400,000. KB-V1 MDR cells viability, CellTiter-Glo, 72 h. Potency, µM (titrated, usually from 46.1 µM), actives largely listed as cytotoxic; note: % is set by controls: 0 for no effect and ±100 for the full control effect; nearly all actives have a fitted effect of over 60% in size
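Compound-treated KB-V1 multidrug-resistant cells, 72 h, 37 degrees C; viability by CellTiter-Glo. Fitted qHTS curves give the values.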
ELG1 repair inh: blocks ELG1-dependent DNA repair in HEK293T cells; hit rate 2.3% among 330,000; HEK293T ELG1-luciferase reporter, luminescence, 16 h; DNA damage induced by 5-fluorouridine; AID 504467; Potency, µM (highest dose often 46.1 µM), inactives show at the highest dose activity change, negative = inhibition, actives largely listed as inhibitors; note: % is set by controls: 0 for no effect and ±100 for the full control effect; nearly all actives have a fitted effect of over 55% in size
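5-Fluorouridine DNA damage + compound/DMSO, 2,000 cells/well, 16 h, 37 °C/5% CO2. ONE-Glo, 30 min RT, luminescence. Readout = decrease in reporter signal.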
MCF10A rereplic: inducers of DNA re-replication in MCF 10A breast cells; Potency, µM (doses to about 46.1 µM), for the others: at the top dose activity, positive = re-replication, actives largely listed as activators; hit rate 2.9% among 350,000; MCF 10A DNA re-replication, Hoechst nuclear intensity, 48 h; AID 624296; note: % of control where 0% means no effect; nearly all actives have a fitted effect of over 50% in size
SW480 rerep: inducers of DNA re-replication in SW480 colon cancer cells | SW480 DNA re-replication, Hoechst DNA content imaging, 48 h | Potency, µM (series often up to 46.1 µM), without a hit: at the top dose re-replication activation, actives largely listed as activators | hit rate 1.8% among 340,000 | AID 624297; note: % of control where 0% means no effect; nearly all actives have a fitted effect of over 55% in size
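Treated cells incubate 48 hr (37 C, 5% CO2), are stained 40 min with Hoechst, and nuclear fluorescence is enumerated; a rise in nuclei with high DNA signal marks re-replication.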
The depositor's hits bear a star. In the library only some 8.1% were active in any assay of this set; here they are far more common. Calls come from the whole dose curve; as a rule, active = well fitted curve in the direction sought with a large enough effect; inconclusive = small, poorly fitted or top-dose-only effect, or another doubt; inactive = no such curve, though single readings can be large; an effect the other way counts as inactive or inconclusive. Potency is the fitted concentration of half-maximal effect.

How did Cc1ccc(Nc2nc(C)nc3c2oc2ccccc23)cc1 do in these assays?
KB-3-1 cytotox: inactive; KB-V1 cytotox: inconclusive; ELG1 repair inh: inconclusive; MCF10A rereplic: inconclusive; SW480 rerep: -6%

How did Cc1noc(C)c1CSc1nc2ccccc2c(=O)n1-c1ccccc1 do in these assays?
KB-3-1 cytotox: 5.8µM*; KB-V1 cytotox: 5.8µM*; ELG1 repair inh: -18%; MCF10A rereplic: 7.3µM*; SW480 rerep: 13µM*

How did O=C(COC(=O)c1ccc(F)c([N+](=O)[O-])c1)NC(=O)NCc1ccccc1 do in these assays?
KB-3-1 cytotox: inactive; KB-V1 cytotox: inconclusive; ELG1 repair inh: inconclusive; MCF10A rereplic: 21µM*; SW480 rerep: inconclusive

How did COC(=O)c1sc(NC(=O)COc2ccc(OC)cc2)nc1C do in these assays?
KB-3-1 cytotox: inactive; KB-V1 cytotox: inconclusive; MCF10A rereplic: -2%; SW480 rerep: 4%

How did Cc1ccc(-c2nc(C(Cl)Cl)c3ccccc3n2)cc1 do in these assays?
KB-3-1 cytotox: 21µM*; KB-V1 cytotox: 21µM*; ELG1 repair inh: 23µM*; MCF10A rereplic: inconclusive; SW480 rerep: inconclusive

Results for Cn1c(=O)n(C)c2cc([N+](=O)[O-])c(N3CCN(C(=O)c4ccccc4)CC3)cc21 ?
KB-3-1 cytotox: inactive; KB-V1 cytotox: inactive; ELG1 repair inh: -17%; MCF10A rereplic: -2%; SW480 rerep: -2%

Results for COc1ccccc1N1CCN(C(=O)CSc2nc3ccccc3o2)CC1 ?
KB-3-1 cytotox: inactive; KB-V1 cytotox: 21µM*; ELG1 repair inh: 11%; MCF10A rereplic: inconclusive; SW480 rerep: -1%

Results for COc1ccc(Cn2cc(C(=O)c3ccc(C)c(C)c3)c(=O)c3ccccc32)cc1 ?
KB-3-1 cytotox: inactive; KB-V1 cytotox: inactive

How did Cc1cccc(NC(=O)CN2C(=S)NC(C)(C)CC2C)c1C (configuration not stated) do in these assays?
KB-3-1 cytotox: inactive; KB-V1 cytotox: inactive; ELG1 repair inh: 18%; MCF10A rereplic: 0%; SW480 rerep: 2%

How did Cc1nc(-c2ccccc2)sc1C(=O)Nc1ccccc1F do in these assays?
KB-3-1 cytotox: inactive; KB-V1 cytotox: inactive; ELG1 repair inh: 24%; MCF10A rereplic: 2%; SW480 rerep: -5%

What do the screens show for `CCCOc1ccc(-c2nc(C#N)c(N3CCc4ccccc4C3)o2)cc1`?
KB-3-1 cytotox: inactive; KB-V1 cytotox: 16µM*; ELG1 repair inh: 3%; MCF10A rereplic: 17%; SW480 rerep: -1%

What do the screens show for `CCc1nc2ccc(C(=O)NCCc3ccccn3)cn2c1N(CC)Cc1cccc(Br)c1`?
KB-3-1 cytotox: inactive; KB-V1 cytotox: inconclusive

What do the screens show for `CCC(=O)Oc1ccc(C/C(=N\O)c2ccc(O)cc2O)o1`?
KB-3-1 cytotox: inactive; KB-V1 cytotox: inactive; ELG1 repair inh: inconclusive; MCF10A rereplic: 15µM*; SW480 rerep: inconclusive

How did COc1ccc(-n2nc3cc(C)c(NC(=S)NC(=O)c4ccccc4C)cc3n2)cc1 do in these assays?
KB-3-1 cytotox: inactive; KB-V1 cytotox: inactive; ELG1 repair inh: inconclusive; MCF10A rereplic: 3.7µM*; SW480 rerep: 11%

How did COc1cccc(Nc2nc(N)nc(-c3oc4ccccc4c3C)n2)c1 do in these assays?
KB-3-1 cytotox: inconclusive; KB-V1 cytotox: 4.6µM*; ELG1 repair inh: 0%; MCF10A rereplic: 7.3µM*; SW480 rerep: 13µM*

Results for COc1ccc2[nH]c3c(c2c1)CCN1C(=O)C(CC(=O)NC/C=C(\C)CCC=C(C)C)C[C@H](C(=O)N(C(C)C)C(C)C)[C@@]31C (some centres not stated) ?
KB-3-1 cytotox: inconclusive; KB-V1 cytotox: inconclusive; ELG1 repair inh: -29%; MCF10A rereplic: 15µM*; SW480 rerep: inconclusive

Results for CCOC(=O)c1nnn(-c2nonc2-n2cccc2)c1CN1CCC(C)CC1 ?
KB-3-1 cytotox: inactive; KB-V1 cytotox: inactive; ELG1 repair inh: 11%; MCF10A rereplic: 26µM*; SW480 rerep: inconclusive

Results for COc1ccc(CCn2c(=N)c(C(=O)NC3CCCC3)cc3c(=O)n4cccc(C)c4nc32)cc1 ?
KB-3-1 cytotox: inconclusive; KB-V1 cytotox: inconclusive; ELG1 repair inh: -2%; MCF10A rereplic: 248%; SW480 rerep: inconclusive

How did CCc1ccc(S(=O)(=O)c2nnn3c2nc(NC(C)C)c2sccc23)cc1 do in these assays?
KB-3-1 cytotox: inactive; KB-V1 cytotox: inactive

What do the screens show for `CCc1n(CC(O)COC2CCCCC2)c2ccccc2[n+]1C` (configuration not stated)?
KB-3-1 cytotox: inactive; KB-V1 cytotox: inconclusive; ELG1 repair inh: 5%; MCF10A rereplic: -7%; SW480 rerep: -9%

What do the screens show for `COc1cc(OC)cc(C(=O)NCC(=O)N2CC=C(c3ccccc3)CC2)c1`?
KB-3-1 cytotox: 5.8µM*; KB-V1 cytotox: 7.3µM*; ELG1 repair inh: inconclusive; MCF10A rereplic: inconclusive; SW480 rerep: 7.3µM*

What do the screens show for `CCC1CCCCN1CCN1C(=O)C2C(C(=O)Nc3cccc(OC)c3)C3C=CC2(O3)C1C(=O)NC1CCCCC1` (configuration not stated)?
KB-3-1 cytotox: inactive; KB-V1 cytotox: inactive; ELG1 repair inh: 1%; MCF10A rereplic: inconclusive; SW480 rerep: -16%

Results for O=C(NNC(=O)C1C2CCCCC21)c1coc(=O)c(Br)c1 (configuration not stated) ?
KB-3-1 cytotox: inactive; KB-V1 cytotox: inactive; ELG1 repair inh: inconclusive; MCF10A rereplic: 0%; SW480 rerep: 5%

How did O=C(CSc1nnc(-c2ccco2)n1Cc1ccccc1)NC(=O)NCc1ccccc1 do in these assays?
KB-3-1 cytotox: inactive; KB-V1 cytotox: inconclusive; ELG1 repair inh: 18µM*; MCF10A rereplic: inconclusive; SW480 rerep: -1%

How did O=C(c1cccs1)N1CCC(c2nc(-c3ccc(S(=O)(=O)N4CCOCC4)cc3)no2)CC1 do in these assays?
KB-3-1 cytotox: 16µM*; KB-V1 cytotox: 5.8µM*; ELG1 repair inh: inconclusive; MCF10A rereplic: 17%; SW480 rerep: -5%

What do the screens show for `CS(=O)(=O)c1ncc(Cl)c(C(=O)Nc2ccc(OC(F)F)cc2)n1`?
KB-3-1 cytotox: inconclusive; KB-V1 cytotox: inconclusive; ELG1 repair inh: -1%; MCF10A rereplic: 5.2µM*; SW480 rerep: 1.8µM*

What do the screens show for `Cn1cc(CC(=O)NCCN2CCOCC2)c2ccccc21`?
KB-3-1 cytotox: inactive; KB-V1 cytotox: inactive; ELG1 repair inh: 3%; MCF10A rereplic: 15%; SW480 rerep: 23µM*

How did COc1ccc(/C(C)=N/NC(=O)CNC(=O)c2cccnc2)cc1OC do in these assays?
KB-3-1 cytotox: inactive; KB-V1 cytotox: inactive; ELG1 repair inh: -4%; MCF10A rereplic: 1%; SW480 rerep: 2%

How did c1ccc(NN(Cc2ccncc2)c2ccccc2)cc1 do in these assays?
KB-3-1 cytotox: inactive; KB-V1 cytotox: inconclusive

Bioassay records from PubChem BioAssay.
